# Screen size: about 16,000 compounds; about 5,800 (36%) were called active. About 23% were inconclusive and are not listed. This is one part of the list. Values without a mark were called inactive. The call rests on the fitted dose curve; in most records, active means well fitted curve in the direction sought with a large enough effect; inconclusive means small, poorly fitted or top-dose-only effect, or effect the other way; inactive means no such curve, though single readings can be large or run the other way.
# Target: Cytochrome P450 2C19 (Homo sapiens) (UniProt P33261)
# Sequence (P33261 whole entry, looked up): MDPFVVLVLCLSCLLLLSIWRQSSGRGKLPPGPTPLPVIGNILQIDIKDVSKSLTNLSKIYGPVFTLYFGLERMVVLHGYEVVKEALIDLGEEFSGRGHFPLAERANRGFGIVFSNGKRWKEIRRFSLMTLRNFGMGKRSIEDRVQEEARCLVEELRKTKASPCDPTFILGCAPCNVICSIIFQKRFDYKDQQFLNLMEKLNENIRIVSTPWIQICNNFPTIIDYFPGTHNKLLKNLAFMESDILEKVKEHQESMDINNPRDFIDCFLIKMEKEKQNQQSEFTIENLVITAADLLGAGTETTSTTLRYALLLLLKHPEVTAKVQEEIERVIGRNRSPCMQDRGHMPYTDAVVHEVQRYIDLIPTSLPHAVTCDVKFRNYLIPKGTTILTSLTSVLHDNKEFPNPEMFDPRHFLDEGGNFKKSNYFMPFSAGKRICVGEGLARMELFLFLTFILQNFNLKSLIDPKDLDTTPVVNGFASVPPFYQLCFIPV
# Assay: Cytochrome panel assay with activity outcomes
# Settings: recombinant CYP, pro-luciferin dealkylation, luminescence, p450-cyp2c19; series mostly up to 57.1 µM; activity, negative = inhibition: at the top concentration
# On the % scale 0 is the no-effect control and ±100 the full control effect.
Structure (SMILES),"activity, negative = inhibition",AC50
C[C@@H](/C=C\c1cccc(Oc2ccc(F)cc2)c1)N(O)C(N)=O,–,3.98 µM (active)
CC(C)=CC(=O)Nc1nnc(C(C)C)s1,–,25.1 µM (active)
CCCCN(C)C(=O)c1coc(=O)c2ccccc12,-26.6%,–
O=[N+]([O-])c1ccc(Cl)c(-c2ccc(/C=N/c3c(-c4ccco4)nc4ccccn34)o2)c1,8.08%,–
COc1ncc2nc(-c3ccc(Cl)cc3)c(=O)n(C)c2n1,0.0431%,–
O=C(O)c1c[nH]c2cc(OCc3ccccc3)ccc2c1=O,0.142% [at 11.4 µM],–
Cc1cccc(-n2cccc2)c1C#N,–,17.8 µM (active)
O=C(CCN1C(=O)S/C(=C\c2ccccc2)C1=O)Nc1ccc(S(=O)(=O)Nc2nccs2)cc1,–,5.01 µM (active)
CC(C)CO/N=C1/C[C@@H](O)[C@@H](O)[C@@H]2[C@@H]3C(=O)N([C@@H](C)c4ccccc4)C(=O)[C@H]3CC[C@@H]12,7.13% [at 11.4 µM],–
CCOc1ncccc1C(=O)OCC(=O)Nc1cc(C)ccc1C,–,5.01 µM (active)
COc1ccccc1CNCCCCCCNCCCCCCCCNCCCCCCNCc1ccccc1OC,11.8%,–
N/C(=N\O)c1cn([C@@H]2O[C@@H](CO)[C@H](O)[C@@H]2O)c2ncnc(NO)c12,14.4% [at 11.4 µM],–
CCOc1ccccc1Nc1ccc(N)cc1S(=O)(=O)O,-16.1% [at 11.4 µM],–
c1cncc(CNc2ncncc2-c2cccnc2)c1,-44.3%,–
Cc1cnc(CNc2nc(-c3ccccc3Cl)nc3ccccc23)cn1,-44.4%,–
CCOC(=O)c1c(NC(=O)/C=C/c2ccc3c(c2)OCO3)sc(C)c1CC,–,5.01 µM (active)
COC(=O)C(CCSC)NC(=O)c1cccc([N+](=O)[O-])c1 (stereo not drawn),–,14.1 µM (active)
C#CCSc1n[nH]c(-c2ccco2)n1,0.772% [at 11.4 µM],–
FC(F)(F)c1ccccc1-c1ccc2ncnc(NC3CC3)c2c1,–,2 µM (active)
Cc1ccc(OCCCC(=O)Nc2ccccc2C(F)(F)F)cc1,–,6.31 µM (active)
COc1ccc(-n2c(=O)c(C)nc3cncnc32)cc1,-59.3%,–
NCCNC(=O)c1ncsc1-c1cccc(F)c1,-22.7%,–
CCOc1ccc(C(=O)O)cc1OC,-14.7%,–
OC[C@@H]1O[C@H](n2cnc3c(/C=C(\O)c4ccccc4)ncnc32)[C@H](O)[C@@H]1O,34% [at 11.4 µM],–

Structure (SMILES),"activity, negative = inhibition",AC50
CCC(C)(C)N=C(NC#N)Nc1cccnc1,15.9%,–
Cc1cc(Cc2cc(C)cc(C(C)(C)C)c2O)c(O)c(Cc2cc(C)cc(C(C)(C)C)c2O)c1,–,3.16 µM (active)
O=C(c1ccc(S(=O)(=O)N2CCCCCC2)cc1)N1CCC(CN2C(=O)c3cccc4cccc(c34)C2=O)CC1,-9.18%,–
Cc1ccc(N(Cc2ccccc2)Cc2ccccc2)cc1,–,2 µM (active)
CC(C)(C)NC(=O)NC(=O)CSc1nnc2ccccn12,12.4%,–
O=c1n(-c2ccccc2)c(=O)n2n1CC[C@H]1/C(=N\OCc3ccccc3)[C@H]3O[C@@H]3[C@@H](O)[C@@H]12,44.7% [at 11.4 µM],–
CSC1(SC2=NCCN2)SC2(NCCN2)S1,–,1.58 µM (active)
O=C(CN1C(=O)C2C3C=CC(C3)C2C1=O)Nc1ccc2c(c1)OCCO2 (stereo not drawn),-37.3%,–
COc1ccccc1CN1CCCC2(CCN(C(=O)c3c(C)noc3C)CC2)C1,-37.8%,–
CCCCc1c2ccccc2nc2[nH]c3ccccc3c12,-4.3%,–
Cc1ccc(NC(=O)CCC(=O)c2ccc(F)cc2)cc1Cl,–,3.98 µM (active)
N[C@@H](Cc1c[nH]c2ccc([N+](=O)[O-])cc12)C(=O)O,34.9% [at 11.4 µM],–
COc1cccc(-c2nccc(NCc3ccccc3OC)n2)c1,–,5.01 µM (active)
Cc1c2cccc(Sc3ccccc3)c2c2c3c(cccc13)[S+](c1ccccc1)C2 (stereo not drawn),–,0.0631 µM (active)
CN(C)c1ncc2nc(-c3ccc(F)cc3)c(=O)n(C[C@H]3CCCO3)c2n1,-21.9%,–
Cc1cnc(CNc2ncnc3ccc(-c4ccoc4)cc23)cn1,-4.33%,–
CC(=O)N1CCN(C(=O)CC2OC(=O)c3ccccc32)CC1 (stereo not drawn),–,1.78 µM (active)
Cc1nnc(-c2cccc(Br)c2)c2cn(-c3ccc(Br)cc3)nc12,–,5.01 µM (active)
O=C(CNC(=O)c1ccco1)OC(C(=O)c1ccccc1)c1ccccc1 (stereo not drawn),–,5.62 µM (active)
CCc1ccc(NC(=O)Cn2nc(C(F)(F)F)c3c2CCC3)cc1,–,7.94 µM (active)
CCOc1ccc(/C=C/C2=Cc3c(sc(NC(=O)CSc4n[nH]c(N)n4)c3C#N)C(C)(C)C2)cc1,–,10 µM (active)
CN(C)c1ccc(-c2nc(Nc3ccncc3)c3ccccc3n2)cc1,–,10 µM (active)
O=C(CSc1nnc(COc2ccccc2)n1-c1ccccc1)c1ccccc1,–,3.98 µM (active)
O=C(O)CC(O)C(=O)O (stereo not drawn),16.8%,–

# — PubChem BioAssay AID1851 (National Center for Advancing Translational Sciences (NCATS), 2009)
